Assay outcomes (PubChem)
Hedgehog inh: Sonic Hedgehog pathway inhibition; Shh-LIGHT2 Gli-luciferase reporter, 30 h; inhibition, % (no concentration beside the values); 22,000 tested, 2.1% active;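 active means mean inhibition across valid replicates above about 65%, limit read from the data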;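 further: pathway switched on by Shh-conditioned medium diluted 1 in 25 in low serum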
BJeLR viab HTS: lowers viability of BJeLR cells | BJeLR fibroblasts viability, CellTiterGlo ATP luminescence, 48 h; HRASV12, hTERT and SV40 LT/ST transformed | viability loss activity score, % (no concentration beside the values) | 30,000 tested, 0.64% active | AID 2275; in the data active means viability loss activity score above about 50%;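 further: higher score means fewer live cells and less ATP luminescence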
Numbers without * were called inactive; u = inconclusive; x = not tested or not shown; ! = a repeat was not active. This is one part of a sample in which hits are shown more often than they occur.

SMILES | Hedgehog inh | BJeLR viab HTS
CC1(C)CC[C@]2(C(=O)O)CC[C@]3(C)C(=CCC4[C@@]5(C)CC[C@H](O[C@@H]6O[C@H](C(=O)O)[C@@H](O[C@@H]7O[C@H](CO)[C@@H](O)[C@H](O)[C@H]7O)[C@H](O)[C@H]6O[C@@H]6O[C@H](CO)[C@@H](O)[C@H](O)[C@H]6O)C(C)(C)C5CC[C@]43C)C2C1 (stereo not given in full) | 16.3 | -3.9
CCC(C)C(OC1OC(C)C(O)C(O)C1O)C(C)C(=O)C(C)/C=C(\C)CC(C)C(O)C(C)C(=O)O (stereo not given) | 30.5 | x
COc1ccc(/C=C/C(=O)CC(=O)/C=C/c2cccc(O)c2OC)cc1O | 69.5* | 0.9
CCc1ccc(NS(=O)(=O)c2ccc3[nH]c(=O)ccc3c2)cc1 | x | 5.2
CC(C)NC(=O)Nc1ccc2c(c1)CC(=O)N([C@@H](C)CO)C[C@@H](C)[C@@H](CN(C)S(=O)(=O)c1cn(C)cn1)O2 | -23.8 | x
CCOC(=O)c1cc(Br)ccc1OCc1ccccc1Cl | x | -3.0
c1ccc(N=c2oc3ccccc3cc2-c2nc3ccccc3[nH]2)cc1 | x | 11.6
COc1cc2c(c(OC)c1OC)C[C@H]1COC(=O)[C@@H]1Cc1c-2cc(OC)c(OC)c1OC | 67.2* | x
CCOC(=O)C1=C(Cn2nnc(C(=O)OC)c2C(=O)OC)NC(=O)NC1c1ccccc1 (stereo not given) | x | -1.0
C[C@@H]1CN([C@@H](C)CO)C(=O)c2cccc(NS(=O)(=O)c3cccs3)c2O[C@@H]1CN(C)Cc1ccc(Cl)c(Cl)c1 | 6.0 | -1.7
COC(=O)c1cc(C(=O)OC)cc(N2Cc3nccnc3C2=O)c1 | x | 0.6
COc1ccc2c(c1)CCc1c-2nc2ccc(Br)cc2c1C(=O)O | x | -2.4
COc1cc(/C=C/C(=O)CC(=O)/C=C/c2ccc(O)c(OC)c2)ccc1O | 32.4 | 3.3
CCC(C(=O)OC)n1cnc2c(nnn2Cc2ccccc2F)c1=O (stereo not given) | x | -2.8
O=C(O)c1c(CNCCc2c[nH]c3ccccc23)c2ccccc2n1Cc1ccccc1 | x | -6.6
C[C@H]1CN([C@@H](C)CO)C(=O)c2cccc(NS(=O)(=O)c3ccc(F)cc3)c2O[C@H]1CN(C)Cc1ccc(Cl)c(Cl)c1 | 5.8 | -2.4
C[C@]12CCC3c4ccc(OS(=O)(=O)O)cc4CCC3C1CC[C@H]2O (stereo not given in full) | 6.2 | -4.6
C=C(C)C(=O)O[C@H]1CC(=C)C2C[C@H](O)[C@](O)(CO)C2[C@H]2OC(=O)C(=C)[C@H]12 (stereo not given in full) | -3.3 | -11.2
N#C/C(=C\c1c(Oc2ccccc2)nc2ccccn2c1=O)S(=O)(=O)c1ccccc1 | x | -8.1
C[C@H](CO)N1C[C@H](C)[C@H](CN(C)C(=O)NC2CCCCC2)Oc2c(NS(=O)(=O)c3cccs3)cccc2C1=O | 67.8* | 2.2
C=CC1(C)C=C2CCC3C(C)(C)C(O[C@@H]4O[C@@H](CO)[C@H](O)[C@H]4O)CCC3(C)C2CC1O[C@@H]1O[C@H](C)[C@H](O)[C@H](O)[C@H]1O (stereo not given in full) | -7.7 | -7.0
CC(C)S(=O)(=O)c1csc(NC(=O)N2CCCCC2)c1Cl | -29.4 | 2.2
O=C(Cn1c(=O)c2cccn2c2ccccc21)N1CCCCC1 | x | 0.7
C[C@@H]1CN([C@@H](C)CO)C(=O)c2cc(NC(=O)C3CC3)ccc2O[C@@H]1CN(C)S(=O)(=O)c1ccc(Cl)cc1 | 4.1 | 2.1
OC(c1ccccc1)c1nnc(SCc2ccc(Br)cc2)n1-c1ccccc1 (stereo not given) | x | 0.2
SMILES | Hedgehog inh | BJeLR viab HTS
C[C@@H]1CC[C@]2(C(=O)O)CC[C@]3(C)C(=CCC4[C@@]5(C)CC[C@@H](O)[C@](C)(C(=O)O)C5CC[C@]43C)C2[C@H]1C (stereo not given in full) | -7.7 | x
CC(C)S(=O)(=O)c1csc(NC(=O)Nc2cc(C(F)(F)F)cc(C(F)(F)F)c2)c1Cl | 106.5* | 27.6
C=C(C)C(=O)O[C@H]1[C@H]2C(=C)C(=O)O[C@@H]2C[C@@H](C)[C@@H]2O[C@@H]2C(=O)[C@](C)(O)[C@@H]1OC(=O)C(=C)C | 99.8* | 79.7*
C[C@@H]1CN([C@@H](C)CO)C(=O)c2cc(NC(=O)C3CC3)ccc2O[C@H]1CN(C)S(=O)(=O)c1ccc(Cl)cc1 | 66.8* | -4.0
CN(C(=O)Cn1c(=O)n(CCC(=O)NCCc2ccccc2)c(=O)c2ccccc21)C1CCCCC1 | x | -8.4
Cc1ccc(C)c(NC(=O)CC(Cc2ccccc2)C(=O)O)c1 (stereo not given) | x | 1.0
Cc1noc(C)c1S(=O)(=O)N(C)C[C@@H]1Oc2ccc(NC(=O)C3CC3)cc2CC(=O)N([C@H](C)CO)C[C@@H]1C | 69.7* | x
CCC(C)CC(C)/C=C\C1OC2=C(C(=O)OC2(C)O)C(O)C1O (stereo not given) | u | 104.0*
CCCCC/C=C\C/C=C\C/C=C\C/C=C\CCCCCC(=O)O | -10.0 | 3.9
COCc1nnc(NC(=O)/C=C/c2cc(OC)c(OC)c(OC)c2)s1 | x | -4.6
Cc1cc(C(=O)Nc2cccc3c2O[C@@H](CN(C)S(=O)(=O)c2ccc(Cl)cc2)[C@@H](C)CN([C@H](C)CO)C3=O)n(C)n1 | 78.3* | -1.6
O=C(CCN1CCN(c2ccccc2)CC1)c1ccc2ccccc2c1 | x | -1.6
CCCCC/C=C\C/C=C\C/C=C\C/C=C\CCCC(=O)O | -35.6 | -3.1
CC(C)(C)C(=O)Nc1ccc2c(c1)C(=O)C(=O)c1ccccc1-2 | 88.0* | 131.9*
Nc1nc2ccc(OC(F)(F)F)cc2s1 | 68.3*! | -5.2
COc1cc(O)cc2c1C(=O)OC(C)C2 (stereo not given) | -46.1 | 5.4
C[C@H]1CC[C@@H]2[C@@H](C(=O)c3c(O)c([C@]4(O)CC[C@@H](O)[C@H]5O[C@H]54)c[nH]c3=O)[C@@H](C)C=C[C@H]2C1 | 95.9* | 53.8*
